# Compound activity from PubChem.
# GLS inhibitor = inhibitors of human glutaminase (GLS). GLS enzymatic activity, qHTS titration. Potency, µM (top dose mostly 45.5 µM), without a hit: at the highest dose activity change, negative = inhibition, most hits filed as inhibitors. 410,000 tested, 0.21% active. AID 624170; also: potency is read from the fitted curve at half-maximal effect; % is scaled to controls: 0 for no effect and ±100 for the full control effect
#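 hKGA in 45 mM KH2PO4 pH 8.2, 0.02% Tween-20 with pin-transferred compounds; 1 mM L-glutamine (stock) plus glutamate oxidase/HRP/Amplex Red coupling added. Fluorescence read initially and after 30 min at RT.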
# Akt phos inh = inhibitors of Akt phosphorylation; Neuro2A IGF-stimulated pAkt S473 HTRF, 20 min; stronger effect = lower value; activity change, % for hits at 50 µM; 360,000 tested, 0.32% active; in the data active = activity change below about -80%; inconclusive = mostly about -51% to -80%; also: % is scaled to controls: 0 for no effect and ±100 for the full control effect
#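 Single-point screen (50 µM final compound) in Neuro2A cells stimulated 20 min with 6 nM IGF at 37 deg C. After lysis, Ser473-phosphorylated Akt read by HTRF (ex 330 nm, em 615/665 nm) as the 665/615 ratio.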
# MmCpn inh = inhibitors of Methanococcus maripaludis chaperonin TRiC (MmCpn); purified Mm-Cpn ATPase, ADP Transcreener TR-FRET; Potency, µM (series often up to 76.9 µM), for inactives: at the highest dose activity, negative = inhibition, most hits filed as inhibitors; 330,000 tested, 0.031% active; AID 504842; also: potency is read from the fitted curve at half-maximal effect; % is scaled to controls: 0 for no effect and ±100 for the full control effect; nearly all actives have a fitted effect of over 80% in size
#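 Inhibition of chaperonin ATP hydrolysis is measured as reduced ADP production, detected by competitive TR-FRET in which signal falls with ADP. Final enzyme 25 nM and ATP 10 uM, reacted 30 min at 37°C.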
# IDH1 R132H inh = human IDH1 R132H inhibition; O75874; IDH1-R132H enzyme, NADPH consumption, diaphorase/resazurin fluorescence; Potency, µM (doses to about 76.6 µM), for inactives: top-dose activity change, negative = inhibition, usual class: inhibitors; 390,000 tested, 0.093% active; also: potency is read from the fitted curve at half-maximal effect; % is scaled to controls: 0 for no effect and ±100 for the full control effect; nearly all actives have a fitted effect of over 65% in size
#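 IDH1-R132H (0.5 ug/mL dispensed) in pH 7.5 Tris buffer was preincubated 30 min with compound, then given a substrate mix of 0.016 mM NADPH and 2 mM alpha-KG for 80 min at room temperature; remaining NADPH was read by diaphorase/resazurin fluorescence.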
# Glioma ERSR ind = inducers of ER stress response in human glioma cells; U87-MG GRP78 promoter luciferase reporter, 16 h; Potency, µM, without a hit: top-dose activation, usual class: activators; 420,000 tested, 0.02% active; also: potency is read from the fitted curve at half-maximal effect; series mostly up to about 76 µM; % of control where 0% means no effect; nearly all actives have a fitted effect of over 35% in size
#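 Stably transfected U87-MG glioma cells carrying a GRP78-based luciferase sensor; 16 h compound incubation. Luminescence end-point read 10 min after Bright-Glo addition at room temperature.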
# CCT modulator = cytosolic chaperonin activity modulation. purified chaperonin ATPase assay, HTRF ADP detection, 30 min. activity change, % (no concentration beside the values), hits read low. 360,000 tested, 0.3% active. AID 651819; in the data active = activity change below about -30%; also: % is scaled to controls: 0 for no effect and ±100 for the full control effect
#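 TRiC at 40 or 20 nM final (batch-dependent) in 30 mM Tris pH 7.4, 100 mM KCl, 5 mM MgCl2, 1 mM DTT, with compound at single 76 uM and 10 uM ATP, 30 min at 37 deg C. ADP detected by HTRF Transcreener, 665/615 ratio.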
# GLS hit conf = confirmation of human glutaminase inhibitors. shares compounds with GLS inhibitor. biochemical glutaminase enzyme inhibition assay. Potency, µM (series often up to 46.1 µM), for inactives: at the highest dose activity change, negative = inhibition, actives largely listed as inhibitors. 35 tested, under 10 active; calls by dose curve
# HRP GOx counter = counter-screen for glutaminase inhibitors: HRP coupled enzyme inhibition | activity change, negative = inhibition, % at 46.1 µM | shares compounds with GLS inhibitor | 35 tested, under 10 active | HRP/glutamate oxidase coupled Amplex Red fluorescence counterscreen
# HEK293 tox = reduces HEK-293 viability in glutaminase inhibitor counter-screen. shares compounds with GLS inhibitor. HEK-293 viability, CellTiter-Glo luminescence, 24 h. activity change, negative = cytotoxicity, % at 46.1 µM. 35 tested, under 10 active. AID 624264
# Active calls of the source: *; i = inactive; ? = inconclusive; · = not tested or not shown. Compounds with a hit are over-represented: about 0.85% of the library has one in this group of screens. Unless noted, calls follow the shape of the dose curve; as a rule, active = well fitted curve in the direction sought with a large enough effect; inconclusive = small, poorly fitted or top-dose-only effect, or another doubt; inactive = no such curve, though single readings can be large; an effect the other way counts as inactive or inconclusive.
SMILES,GLS inhibitor,Akt phos inh,MmCpn inh,IDH1 R132H inh,Glioma ERSR ind,CCT modulator,GLS hit conf,HRP GOx counter,HEK293 tox
Cc1ccc(C)c(S(=O)(=O)Nc2ccc3oc(C)c(C(=O)O)c3c2)c1,13µM*,i,1%,0%,-2%,-2,?,7,-7
Cc1cc(C(=O)Nc2ccc(Cl)cc2)c(C)n1-c1ccccc1,-2%,i,1%,30%,-11%,2,·,·,·
NNC(=O)c1cc2ccccc2cc1NS(=O)(=O)c1ccccc1,?,i,-5%,6%,-8%,0,-10%,-23,-9
Cc1n[nH]c(C)c1CCCCOc1ccccc1,-6%,i,1%,5%,-1%,-3,·,·,·
O=C(O)c1ccc(S(=O)(=O)Nc2ccc(O)c(Sc3nc4ccccc4s3)c2)cc1,?,i,1%,8%,-1%,1,?,?,2
